# Results as given in PMC7862700, “An all-to-all approach to the identification of sequence-specific readers for epigenetic DNA modifications on cytosine”.
# Key:
# Experiment in all cases: DAPPL (digital affinity profiling via proximity ligation, sequencing); 10 mM Tris-HCl pH 7.5, 50 mM NaCl, 1 mM DTT, 4% glycerol, room temperature, 30 min; GST-TFs on glutathione beads, 16-mer random dsDNA library, 0.1% formaldehyde crosslink after washing; high values mean tight binding
# FEV = molecular target: T1, FEV (Homo sapiens, UniProt Q99581 1-238); conditions: protein: recombinant; tags: N-terminal GST; dsDNA, one strand shown
# T1 sequence: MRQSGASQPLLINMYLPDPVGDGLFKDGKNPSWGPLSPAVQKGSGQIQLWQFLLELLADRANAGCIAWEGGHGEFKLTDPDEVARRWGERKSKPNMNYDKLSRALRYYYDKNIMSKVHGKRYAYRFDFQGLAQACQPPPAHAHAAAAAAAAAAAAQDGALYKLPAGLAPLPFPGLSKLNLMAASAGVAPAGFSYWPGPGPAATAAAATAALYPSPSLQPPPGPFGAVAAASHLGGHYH
# Summary of the method: (§1)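 GST fusions of human transcription factors were expressed in yeast and captured with glutathione beads. Once given DNA barcodes and pooled alongside a tag-only sample, they were incubated for 30 min at room temperature with 200 nmole of a random double-stranded 16-mer DNA library in Tris/NaCl/DTT/glycerol buffer, then washed, crosslinked (0.1% formaldehyde), proximity-ligated, PCR-amplified and sequenced on an Illumina NextSeq500. The binding signal of each hexamer is its read frequency for a factor divided by its frequency for the tag-only sample.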
# ETV5 = ETV5 (Homo sapiens, UniProt P41161 1-510); conditions: protein: recombinant; tags: N-terminal GST; dsDNA, one strand shown
# Sequence of ETV5 (P41161 whole entry): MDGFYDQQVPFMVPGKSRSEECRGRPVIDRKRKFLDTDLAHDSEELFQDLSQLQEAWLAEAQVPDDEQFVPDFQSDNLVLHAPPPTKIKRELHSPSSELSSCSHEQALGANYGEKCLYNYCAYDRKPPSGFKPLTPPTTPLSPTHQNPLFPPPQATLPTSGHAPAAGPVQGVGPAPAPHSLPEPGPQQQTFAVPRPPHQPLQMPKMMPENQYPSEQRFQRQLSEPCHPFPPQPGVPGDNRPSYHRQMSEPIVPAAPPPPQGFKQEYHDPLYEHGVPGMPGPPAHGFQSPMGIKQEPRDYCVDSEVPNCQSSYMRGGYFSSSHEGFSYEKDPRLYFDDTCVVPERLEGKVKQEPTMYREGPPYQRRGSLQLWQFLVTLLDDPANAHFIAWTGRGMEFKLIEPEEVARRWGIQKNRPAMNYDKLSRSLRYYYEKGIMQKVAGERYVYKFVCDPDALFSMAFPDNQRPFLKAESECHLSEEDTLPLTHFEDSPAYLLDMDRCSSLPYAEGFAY
# Summary of the method: as §1
# HSF1 = HSF1 (Homo sapiens, UniProt Q00613 1-529); conditions: protein: recombinant; tags: N-terminal GST; chain copies: 3; dsDNA, one strand shown
# Sequence of HSF1 (Q00613 whole entry): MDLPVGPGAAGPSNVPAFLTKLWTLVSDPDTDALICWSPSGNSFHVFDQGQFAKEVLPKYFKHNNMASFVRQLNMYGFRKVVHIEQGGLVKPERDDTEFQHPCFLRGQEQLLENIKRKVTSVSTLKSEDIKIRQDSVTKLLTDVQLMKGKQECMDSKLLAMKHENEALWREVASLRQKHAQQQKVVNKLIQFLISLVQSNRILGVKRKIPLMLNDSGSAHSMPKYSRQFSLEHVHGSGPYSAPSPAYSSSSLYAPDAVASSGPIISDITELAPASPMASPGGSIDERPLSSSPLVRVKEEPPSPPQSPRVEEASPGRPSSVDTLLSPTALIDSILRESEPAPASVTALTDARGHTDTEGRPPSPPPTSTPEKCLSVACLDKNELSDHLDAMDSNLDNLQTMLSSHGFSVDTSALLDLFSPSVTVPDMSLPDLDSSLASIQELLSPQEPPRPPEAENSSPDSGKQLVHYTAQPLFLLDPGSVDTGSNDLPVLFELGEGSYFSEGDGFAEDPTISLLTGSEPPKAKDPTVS
# Summary of the method: as §1
# SPIC = molecular target: T2, SPIC (Homo sapiens, UniProt Q8N5J4 1-248); conditions: protein: recombinant; tags: N-terminal GST; dsDNA, one strand shown
# T2 sequence: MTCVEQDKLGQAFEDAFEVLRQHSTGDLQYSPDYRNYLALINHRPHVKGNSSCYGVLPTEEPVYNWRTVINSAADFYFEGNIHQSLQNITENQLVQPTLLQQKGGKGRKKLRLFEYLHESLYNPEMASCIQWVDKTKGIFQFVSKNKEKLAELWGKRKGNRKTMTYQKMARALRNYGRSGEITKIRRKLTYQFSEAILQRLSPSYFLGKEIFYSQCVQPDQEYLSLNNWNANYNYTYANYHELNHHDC
# Summary of the method: as §1
# ELF4 = ELF4 (Homo sapiens, UniProt Q99607 1-663); conditions: protein: recombinant; tags: N-terminal GST; dsDNA, one strand shown
# Sequence of ELF4 (Q99607 whole entry): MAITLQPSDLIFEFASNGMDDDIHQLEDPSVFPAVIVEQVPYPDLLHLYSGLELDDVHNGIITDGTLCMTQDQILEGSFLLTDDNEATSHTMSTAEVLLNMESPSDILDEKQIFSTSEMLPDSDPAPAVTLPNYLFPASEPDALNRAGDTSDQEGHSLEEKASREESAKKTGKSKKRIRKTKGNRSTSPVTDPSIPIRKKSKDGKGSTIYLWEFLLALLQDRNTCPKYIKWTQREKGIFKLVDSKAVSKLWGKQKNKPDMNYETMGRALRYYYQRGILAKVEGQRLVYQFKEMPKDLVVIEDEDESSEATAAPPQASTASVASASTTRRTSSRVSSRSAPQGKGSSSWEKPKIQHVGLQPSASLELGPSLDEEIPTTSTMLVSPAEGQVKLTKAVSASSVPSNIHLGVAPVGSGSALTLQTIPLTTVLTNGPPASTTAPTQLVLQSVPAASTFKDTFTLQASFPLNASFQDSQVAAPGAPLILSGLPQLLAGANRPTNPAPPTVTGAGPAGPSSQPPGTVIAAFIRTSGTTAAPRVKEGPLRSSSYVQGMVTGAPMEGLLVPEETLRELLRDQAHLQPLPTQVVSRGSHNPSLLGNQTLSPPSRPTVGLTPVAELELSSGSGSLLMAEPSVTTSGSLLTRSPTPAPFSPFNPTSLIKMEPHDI
# Summary of the method: as §1
# ELK4 = molecular target: T3, ELK4 (Homo sapiens, UniProt P28324-2 1-405); conditions: protein: recombinant; tags: N-terminal GST; dsDNA, one strand shown
# T3 sequence: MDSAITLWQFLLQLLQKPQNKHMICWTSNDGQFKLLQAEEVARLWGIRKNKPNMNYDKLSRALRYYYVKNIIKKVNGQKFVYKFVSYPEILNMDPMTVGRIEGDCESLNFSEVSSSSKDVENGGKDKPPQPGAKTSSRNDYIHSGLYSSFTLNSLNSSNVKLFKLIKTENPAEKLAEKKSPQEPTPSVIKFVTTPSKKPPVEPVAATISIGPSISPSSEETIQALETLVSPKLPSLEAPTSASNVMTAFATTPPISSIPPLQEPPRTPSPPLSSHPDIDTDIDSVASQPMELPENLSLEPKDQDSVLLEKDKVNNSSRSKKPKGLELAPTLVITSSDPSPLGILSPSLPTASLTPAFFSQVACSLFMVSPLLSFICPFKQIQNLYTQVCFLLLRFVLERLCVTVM
# Summary of the method: as §1
# ETV2 = molecular target: T4, ETV2 (Homo sapiens, UniProt O00321 1-342); conditions: protein: recombinant; tags: N-terminal GST; dsDNA, one strand shown
# T4 sequence: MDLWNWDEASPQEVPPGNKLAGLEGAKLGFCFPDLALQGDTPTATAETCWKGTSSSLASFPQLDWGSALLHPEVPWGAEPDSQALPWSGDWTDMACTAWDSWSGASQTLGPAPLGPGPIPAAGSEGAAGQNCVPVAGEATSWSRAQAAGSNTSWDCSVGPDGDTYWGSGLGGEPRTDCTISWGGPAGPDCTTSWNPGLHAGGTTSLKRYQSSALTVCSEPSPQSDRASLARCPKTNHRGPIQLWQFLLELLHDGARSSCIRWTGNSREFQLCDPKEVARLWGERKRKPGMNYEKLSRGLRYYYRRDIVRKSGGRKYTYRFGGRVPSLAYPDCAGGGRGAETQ
# Summary of the method: as §1
# ELF3 = molecular target: T5, ELF3 (Homo sapiens, UniProt P78545 1-371); conditions: protein: recombinant; tags: N-terminal GST; dsDNA, one strand shown
# T5 sequence: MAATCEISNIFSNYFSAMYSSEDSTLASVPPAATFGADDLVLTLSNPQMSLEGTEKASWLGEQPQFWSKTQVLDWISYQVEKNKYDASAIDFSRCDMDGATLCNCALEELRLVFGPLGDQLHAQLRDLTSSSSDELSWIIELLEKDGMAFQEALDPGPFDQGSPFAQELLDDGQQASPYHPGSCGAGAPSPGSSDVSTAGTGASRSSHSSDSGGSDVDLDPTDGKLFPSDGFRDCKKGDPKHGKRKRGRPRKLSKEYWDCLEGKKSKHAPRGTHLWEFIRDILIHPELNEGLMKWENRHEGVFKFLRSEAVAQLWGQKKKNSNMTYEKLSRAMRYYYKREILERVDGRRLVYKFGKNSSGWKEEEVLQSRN
# Summary of the method: as §1
# CRX = CRX (Homo sapiens, UniProt O43186 1-299); conditions: protein: recombinant; tags: N-terminal GST; dsDNA, one strand shown
# Sequence of CRX (O43186 whole entry): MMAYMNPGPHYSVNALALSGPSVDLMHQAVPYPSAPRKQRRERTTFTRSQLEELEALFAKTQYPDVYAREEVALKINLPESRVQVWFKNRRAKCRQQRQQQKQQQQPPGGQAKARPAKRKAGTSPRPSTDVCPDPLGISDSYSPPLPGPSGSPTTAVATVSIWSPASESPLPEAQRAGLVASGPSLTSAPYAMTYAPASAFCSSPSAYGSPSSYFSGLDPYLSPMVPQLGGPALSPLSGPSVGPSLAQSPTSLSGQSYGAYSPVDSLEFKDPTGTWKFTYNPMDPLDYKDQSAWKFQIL
# Summary of the method: as §1
# ETV1 = ETV1 (Homo sapiens, UniProt P50549 1-477); conditions: protein: recombinant; tags: N-terminal GST; dsDNA, one strand shown
# Sequence of ETV1 (P50549 whole entry): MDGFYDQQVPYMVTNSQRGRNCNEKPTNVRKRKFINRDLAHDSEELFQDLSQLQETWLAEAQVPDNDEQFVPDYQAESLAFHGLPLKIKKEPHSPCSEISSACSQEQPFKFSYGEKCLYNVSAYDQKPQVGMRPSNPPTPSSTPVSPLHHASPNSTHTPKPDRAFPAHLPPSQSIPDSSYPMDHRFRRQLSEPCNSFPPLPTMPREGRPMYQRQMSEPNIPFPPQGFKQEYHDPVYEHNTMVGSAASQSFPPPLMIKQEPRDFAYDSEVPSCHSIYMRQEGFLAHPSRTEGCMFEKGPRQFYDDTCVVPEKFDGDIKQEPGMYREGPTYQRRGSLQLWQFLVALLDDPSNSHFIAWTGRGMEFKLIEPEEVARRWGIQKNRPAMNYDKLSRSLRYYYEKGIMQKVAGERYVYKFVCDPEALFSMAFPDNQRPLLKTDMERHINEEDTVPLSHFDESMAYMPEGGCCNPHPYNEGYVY
# Summary of the method: as §1
# ERF = molecular target: T6, ERF (Homo sapiens, UniProt P50548 1-548); conditions: protein: recombinant; tags: N-terminal GST; dsDNA, one strand shown
# T6 sequence: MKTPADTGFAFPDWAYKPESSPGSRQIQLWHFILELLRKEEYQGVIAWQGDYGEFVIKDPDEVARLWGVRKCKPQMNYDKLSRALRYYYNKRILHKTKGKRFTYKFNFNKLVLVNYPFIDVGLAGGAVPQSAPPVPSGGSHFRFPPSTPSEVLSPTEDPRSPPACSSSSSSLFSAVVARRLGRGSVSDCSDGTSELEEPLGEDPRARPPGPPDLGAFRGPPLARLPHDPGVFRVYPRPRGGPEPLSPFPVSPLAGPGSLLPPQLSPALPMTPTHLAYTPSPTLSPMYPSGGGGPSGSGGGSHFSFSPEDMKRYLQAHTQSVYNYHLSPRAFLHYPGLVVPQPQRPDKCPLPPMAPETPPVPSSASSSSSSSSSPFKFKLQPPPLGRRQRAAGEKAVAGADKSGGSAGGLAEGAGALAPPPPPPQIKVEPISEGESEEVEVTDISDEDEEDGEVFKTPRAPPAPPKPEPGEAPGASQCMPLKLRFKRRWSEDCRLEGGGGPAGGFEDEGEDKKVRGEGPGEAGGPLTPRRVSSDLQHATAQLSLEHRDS
# Summary of the method: as §1
# ETV3L = molecular target: T7, ETV3L (Homo sapiens, UniProt Q6ZN32 1-361); conditions: protein: recombinant; tags: N-terminal GST; dsDNA, one strand shown
# T7 sequence: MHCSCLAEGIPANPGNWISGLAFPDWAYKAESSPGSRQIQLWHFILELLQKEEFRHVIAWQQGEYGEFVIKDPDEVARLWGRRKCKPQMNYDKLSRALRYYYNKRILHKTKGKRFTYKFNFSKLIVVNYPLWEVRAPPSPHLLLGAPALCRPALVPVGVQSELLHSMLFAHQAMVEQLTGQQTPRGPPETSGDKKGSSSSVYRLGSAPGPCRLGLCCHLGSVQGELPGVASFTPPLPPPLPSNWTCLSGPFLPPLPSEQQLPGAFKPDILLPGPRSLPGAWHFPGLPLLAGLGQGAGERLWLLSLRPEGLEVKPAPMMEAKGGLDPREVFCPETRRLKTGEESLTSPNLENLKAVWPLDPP
# Summary of the method: as §1
# ETS2 = molecular target: T8, ETS2 (Homo sapiens, UniProt P15036 1-469); conditions: protein: recombinant; tags: N-terminal GST; dsDNA, one strand shown
# T8 sequence: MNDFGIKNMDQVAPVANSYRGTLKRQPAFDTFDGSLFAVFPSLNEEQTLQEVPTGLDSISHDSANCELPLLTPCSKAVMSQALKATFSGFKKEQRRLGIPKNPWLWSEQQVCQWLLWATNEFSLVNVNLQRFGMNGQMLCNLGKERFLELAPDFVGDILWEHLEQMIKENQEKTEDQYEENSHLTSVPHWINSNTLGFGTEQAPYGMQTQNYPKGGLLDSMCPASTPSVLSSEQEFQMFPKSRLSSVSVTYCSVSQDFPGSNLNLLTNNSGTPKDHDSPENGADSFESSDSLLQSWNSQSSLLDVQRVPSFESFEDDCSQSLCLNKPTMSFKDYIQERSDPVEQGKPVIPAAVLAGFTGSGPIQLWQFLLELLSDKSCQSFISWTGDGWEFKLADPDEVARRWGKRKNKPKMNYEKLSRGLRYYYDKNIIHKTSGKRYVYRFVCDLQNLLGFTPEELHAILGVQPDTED
# Summary of the method: as §1
# SPDEF = molecular target: T9, SPDEF (Homo sapiens, UniProt O95238 1-335); conditions: protein: recombinant; tags: N-terminal GST; dsDNA, one strand shown
# T9 sequence: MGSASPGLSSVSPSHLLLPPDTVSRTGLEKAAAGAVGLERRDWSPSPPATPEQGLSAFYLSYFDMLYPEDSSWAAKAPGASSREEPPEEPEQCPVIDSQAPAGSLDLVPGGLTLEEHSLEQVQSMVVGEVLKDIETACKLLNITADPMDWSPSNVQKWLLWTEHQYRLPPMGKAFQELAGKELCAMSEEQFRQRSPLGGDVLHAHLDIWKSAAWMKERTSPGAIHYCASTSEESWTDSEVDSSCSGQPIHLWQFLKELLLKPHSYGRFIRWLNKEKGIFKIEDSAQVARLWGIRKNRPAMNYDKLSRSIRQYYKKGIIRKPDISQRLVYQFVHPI
# Summary of the method: as §1
# ETV7 = molecular target: T10, ETV7 (Homo sapiens, UniProt Q9Y603 1-341); conditions: protein: recombinant; tags: N-terminal GST; dsDNA, one strand shown
# T10 sequence: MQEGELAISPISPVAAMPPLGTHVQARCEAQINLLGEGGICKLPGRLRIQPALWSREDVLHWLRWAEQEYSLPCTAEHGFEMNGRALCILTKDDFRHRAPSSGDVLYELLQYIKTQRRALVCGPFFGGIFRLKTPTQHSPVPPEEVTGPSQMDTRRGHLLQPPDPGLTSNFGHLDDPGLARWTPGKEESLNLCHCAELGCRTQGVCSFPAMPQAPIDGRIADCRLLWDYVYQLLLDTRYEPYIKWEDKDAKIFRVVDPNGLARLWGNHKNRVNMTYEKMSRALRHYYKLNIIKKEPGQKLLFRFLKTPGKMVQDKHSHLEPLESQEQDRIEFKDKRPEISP
# Summary of the method: as §1
# ELF5 = molecular target: T11, ELF5 (Homo sapiens, UniProt Q9UKW6-2 1-255); conditions: protein: recombinant; tags: N-terminal GST; dsDNA, one strand shown
# T11 sequence: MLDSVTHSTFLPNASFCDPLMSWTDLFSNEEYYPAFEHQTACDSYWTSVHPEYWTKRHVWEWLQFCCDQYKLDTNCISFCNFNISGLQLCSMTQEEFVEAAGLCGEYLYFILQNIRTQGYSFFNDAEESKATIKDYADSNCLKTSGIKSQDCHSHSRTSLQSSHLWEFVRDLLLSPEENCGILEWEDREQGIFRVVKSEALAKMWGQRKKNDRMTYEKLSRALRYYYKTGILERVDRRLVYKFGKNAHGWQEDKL
# Summary of the method: as §1
# ETV3 = molecular target: T12, ETV3 (Homo sapiens, UniProt P41162-2 1-143); conditions: protein: recombinant; tags: N-terminal GST; dsDNA, one strand shown
# T12 sequence: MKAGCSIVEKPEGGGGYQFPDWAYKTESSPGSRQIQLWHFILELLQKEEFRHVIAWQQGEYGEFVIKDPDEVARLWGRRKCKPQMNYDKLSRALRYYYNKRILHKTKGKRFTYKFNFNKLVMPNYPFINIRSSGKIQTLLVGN
# Summary of the method: as §1
# ETV6 = ETV6 (Homo sapiens, UniProt P41212 1-452); conditions: protein: recombinant; tags: N-terminal GST; dsDNA, one strand shown
# Sequence of ETV6 (P41212 whole entry): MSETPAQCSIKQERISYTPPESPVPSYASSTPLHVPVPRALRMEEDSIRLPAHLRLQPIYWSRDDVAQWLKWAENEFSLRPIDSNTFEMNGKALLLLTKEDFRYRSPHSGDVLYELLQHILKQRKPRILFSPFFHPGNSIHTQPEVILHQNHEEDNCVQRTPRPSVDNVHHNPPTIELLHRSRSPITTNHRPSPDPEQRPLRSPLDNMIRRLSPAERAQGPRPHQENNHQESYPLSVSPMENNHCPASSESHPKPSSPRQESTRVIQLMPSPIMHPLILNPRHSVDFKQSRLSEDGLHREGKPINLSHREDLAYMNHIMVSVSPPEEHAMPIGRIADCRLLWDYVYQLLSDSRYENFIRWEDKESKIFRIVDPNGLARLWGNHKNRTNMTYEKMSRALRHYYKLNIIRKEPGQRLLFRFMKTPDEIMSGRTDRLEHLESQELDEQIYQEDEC
# Summary of the method: as §1
sequence,measurement,setting,value
TTTCTA,binding signal,FEV,"1.34 fold enrichment (6-mer frequency, TF over GST control)"
same,binding signal,ETV5,"1.37 fold enrichment (6-mer frequency, TF over GST control)"
same,binding signal,HSF1,"3.01 fold enrichment (6-mer frequency, TF over GST control)"
same,binding signal,SPIC,"1.52 fold enrichment (6-mer frequency, TF over GST control)"
same,binding signal,ELF4,"1.33 fold enrichment (6-mer frequency, TF over GST control)"
same,binding signal,ELK4,"1.34 fold enrichment (6-mer frequency, TF over GST control)"
same,binding signal,ETV2,"1.27 fold enrichment (6-mer frequency, TF over GST control)"
same,binding signal,ELF3,"1.36 fold enrichment (6-mer frequency, TF over GST control)"
same,binding signal,CRX,"1.97 fold enrichment (6-mer frequency, TF over GST control)"
same,binding signal,ETV1,"1.47 fold enrichment (6-mer frequency, TF over GST control)"
same,binding signal,ERF,"1.32 fold enrichment (6-mer frequency, TF over GST control)"
same,binding signal,ETV3L,"1.3 fold enrichment (6-mer frequency, TF over GST control)"
same,binding signal,ETS2,"1.37 fold enrichment (6-mer frequency, TF over GST control)"
same,binding signal,SPDEF,"1.39 fold enrichment (6-mer frequency, TF over GST control)"
same,binding signal,ETV7,"1.37 fold enrichment (6-mer frequency, TF over GST control)"
same,binding signal,ELF5,"1.31 fold enrichment (6-mer frequency, TF over GST control)"
same,binding signal,ETV3,"1.38 fold enrichment (6-mer frequency, TF over GST control)"
same,binding signal,ETV6,"1.25 fold enrichment (6-mer frequency, TF over GST control)"
